Rows were chosen to be rich in hits. Some 9.3% of all compounds tested hit in one or more screens of this group.
NPC1 prom act: activators of NPC1 promoter; 320,000 compounds, 2.4% hits; Potency, µM (series often up to 9.22 µM), without a hit: top-dose activation, actives largely listed as activators; AID 485313; Huh7 NPC1 promoter luciferase reporter, 24 h; also: % of control where 0% means no effect; nearly all actives have a fitted effect of over 60% in size
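Luciferase expression driven by the NPC1 promoter was measured in stably transfected Huh7 cells after a 24 h compound incubation, using a luciferase reagent and a luminescence read.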
FLuc modulator: counter-screen for miR-21 project: firefly luciferase inhibitors or activators; P08659; purified FLuc, Km substrates, luminescence inhibition; Potency, µM (titrated, usually from 57.5 µM), without a hit: top-dose activity change, negative = inhibition, usual class: inhibitors; 360,000 compounds, 6.9% hits; AID 588342;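 also: plate controls were vehicle for no effect and reference inhibitor for full effect; nearly all actives have a fitted effect of over 55% in size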
Target sequence (P08659 whole entry, looked up): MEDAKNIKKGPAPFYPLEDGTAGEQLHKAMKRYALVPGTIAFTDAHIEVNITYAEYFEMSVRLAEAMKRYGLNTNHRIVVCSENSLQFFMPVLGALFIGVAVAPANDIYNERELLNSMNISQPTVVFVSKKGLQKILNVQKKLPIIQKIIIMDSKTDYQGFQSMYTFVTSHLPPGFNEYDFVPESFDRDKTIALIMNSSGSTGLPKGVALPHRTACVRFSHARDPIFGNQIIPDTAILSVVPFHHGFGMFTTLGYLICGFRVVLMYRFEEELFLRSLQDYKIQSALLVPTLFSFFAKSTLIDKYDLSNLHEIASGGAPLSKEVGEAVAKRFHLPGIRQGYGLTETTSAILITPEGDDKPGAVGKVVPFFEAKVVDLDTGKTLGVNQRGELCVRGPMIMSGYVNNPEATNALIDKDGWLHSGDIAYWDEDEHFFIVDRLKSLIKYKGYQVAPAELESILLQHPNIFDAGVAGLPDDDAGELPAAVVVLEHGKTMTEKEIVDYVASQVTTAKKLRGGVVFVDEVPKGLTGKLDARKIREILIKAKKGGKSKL
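Biochemical qHTS of compounds, final roughly 60 µM downward over six points, against 10 nM purified firefly luciferase using Km concentrations of substrates (10 uM D-luciferin, 10 uM ATP) in Tris acetate pH 7.5 buffer; luminescence output.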
SMN2 splice enh: increases expression of the SMN2 splice variant; AID 1458; 210,000 compounds, 2.8% hits; HEK293 SMN2-luciferase splicing reporter, luminescence, 30-36 h; Potency, µM (doses to about 46.1 µM), inactives show top-dose activity change, positive = activation, actives largely listed as activators; also: % of control where 0% means no effect; nearly all actives have a fitted effect of over 55% in size
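HEK293 cells carry an SMN2 […]–luciferase reporter in which exon 7 inclusion puts luciferase in frame. Cells were plated 10-12 h before compound addition, then incubated 30-36 h at 37C. ONE-Glo luminescence was read; sodium butyrate at 4.5 mM final served as control.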
ELG1 repair inh: blocks ELG1-dependent DNA repair in HEK293T cells; HEK293T ELG1-luciferase reporter, luminescence, 16 h; DNA damage induced by 5-fluorouridine; Potency, µM (doses to about 46.1 µM), without a hit: top-dose activity change, negative = inhibition, actives largely listed as inhibitors; 330,000 compounds, 2.3% hits; also: % is scaled to controls: 0 for no effect and ±100 for the full control effect; nearly all actives have a fitted effect of over 55% in size
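Luminescence from the luciferase reporter, measured 30 min after ONE-Glo reagent at room temperature, was the read-out. Beforehand, 2,000 cells per well were exposed for 16 hr at 37 °C to 5-fluorouridine together with compound or vehicle.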
Rab9 promoter act: activators of Rab9 promoter | Huh7 Rab9 promoter-luciferase reporter, luminescence, 24 h | Potency, µM (top dose mostly 9.22 µM), inactives show top-dose activation, negative = inhibition, hits mostly activators | 320,000 compounds, 2.8% hits; also: % of control where 0% means no effect; nearly all actives have a fitted effect of over 60% in size
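Promoter activation is measured as luciferase luminescence in Huh7 cells stably transfected with a Rab9 promoter–luciferase construct, following 24 h compound exposure at 37 °C and 10 min reagent incubation at ambient temperature.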
ELG1 genotox: genotoxicity induction in ELG1-luciferase HEK293T cells; HEK293T ELG1-luciferase reporter, luminescence, 16 h; Potency, µM (top dose mostly 46 µM), inactives show at the highest dose activity change, positive = activation, hits mostly activators; 330,000 compounds, 1.3% hits; also: % of control where 0% means no effect; nearly all actives have a fitted effect of over 60% in size
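Cells (2,000/well) expressing the ELG1-luciferase fusion are dosed by pin tool and kept 16 hr at 37 °C, 5% CO2. Signal comes from ONE-Glo luciferase reagent after 30 min at room temperature.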
* = called active by the depositor; ? = inconclusive; . = no result shown; [ ] = another dose, or the depositor's remark. Calls follow the shape of the dose curve; as a rule, active = well fitted curve in the direction sought with a large enough effect; inconclusive = small, poorly fitted or top-dose-only effect, or another doubt; inactive = no such curve, though single readings can be large; an effect the other way counts as inactive or inconclusive. Potency is read from the fitted curve at half-maximal effect.

SMILES	NPC1 prom act	FLuc modulator	SMN2 splice enh	ELG1 repair inh	Rab9 promoter act	ELG1 genotox
Clc1cccc(-c2nc(-c3ccccn3)no2)c1	0.32µM*	0.34µM*	0.71µM*	?	0.1µM*	?
COc1ccc(-c2nc(N/N=C(\C)c3ccc(O)cc3)c3ccccc3n2)cc1	-3%	1.7µM*	.	?	4%	-9%
O=C1CCCN1CCCNc1ncnc2c1cnn2-c1ccc(Cl)cc1	?	17µM*	-35%	?	?	18µM*
CN(CCCCOc1ccc(F)cc1)Cc1ccccc1	9%	1%	.	-22%	-4%	-7%
CCc1cc2c(=O)c(-c3nc4ccccc4[nH]3)coc2c(CN2CCCCC2C)c1O (stereo unspecified)	-1%	-1%	.	21µM*	-2%	-8%
COc1cc(C)ccc1OCCCOc1ccccc1Cl	2.8µM*	6.7µM*	13µM*	?	3.5µM*	?
Nc1nc(Nc2ccc(Cl)cc2Cl)nc(C(F)(F)F)n1	?	?	?	?	?	18µM*
CCOc1ccc(CNC(=O)C2CCN(C(=O)N3CC(CC)Oc4ccc(C)cc43)CC2)cc1OC (stereo unspecified)	.	5%	.	.	.	.
CC(Sc1nnc(NC2CC2)s1)C(=O)Nc1ccc(N2CCOCC2)cc1 (stereo unspecified)	1%	-1%	.	0%	-6%	1%
O=Cc1cc(N=Nc2ccccc2Cl)ccc1O	2.5µM*	19µM*	.	?	2.2µM*	11%
CCOc1cc2sc(N3CCC(C(=O)Nc4ccc(C)cc4)CC3)nc2cc1Br	.	-9%	16µM*	.	.	.
CCCn1c(-c2ccc[nH]c2=O)nc2cc(C)c(C)cc21	0%	13µM*	.	?	19%	?
COc1c(C(=O)Nc2ccc(Br)cn2)ccc2ccccc12	18%	5.4µM*	.	?	?	?
CSc1sccc1/C=C(/C#N)C(=O)c1ccco1	19%	15µM*	.	?	12%	8%
COc1ccccc1CNC(=O)CN1C(=O)CSc2ccc(S(=O)(=O)N3CCCCC3)cc21	.	-7%	.	.	.	.
Fc1ccccc1NC(=S)NCCc1ccccc1	?	?	-11%	?	?	6%
COc1ccc(C(=O)Nc2ccc(NC(=O)c3ccco3)cc2)cc1	0%	-9%	.	?	11%	?
Cc1ccc(Cl)cc1N1CCN(CCCNC(=O)c2ccc3nc(N4CCCCC4)sc3c2)CC1	.	?	25%	.	.	.
O=C(Nc1ccc(Br)cc1F)c1ccc2nsnc2c1	1.6µM*	?	.	?	3.5µM*	10µM*
COc1ccc(-c2cn3cc(Cl)ccc3n2)cc1OC	16%	7.6µM*	11µM*	?	?	?
O=C1c2ccccc2-c2nnc(-c3ccccc3)cc21	1.3µM*	0.48µM*	?	?	0.56µM*	9%
CCN(CC)CCCNC(=O)c1nn(-c2ccc(C)cc2)c(=O)c2c1c1ccccc1n2C	.	0%	-4%	.	.	.
Cc1ccc(F)cc1NC(=O)CCc1c(C)nn(-c2ccc(N3CCCCC3)nn2)c1C	?	11µM*	.	-17%	30%	8%
O=C(COC(=O)c1cccnc1Cl)c1ccc(OC(F)F)cc1	-1%	5.4µM*	1%	3%	8%	0%
O=C(OCC#CCSc1nnc(-c2ccccc2)o1)c1cc2ccccc2o1	11%	-7%	-15%	?	-4%	12%
SMILES	NPC1 prom act	FLuc modulator	SMN2 splice enh	ELG1 repair inh	Rab9 promoter act	ELG1 genotox
CC(CNC(=O)COC(=O)c1cccs1)c1ccccc1 (stereo unspecified)	0%	?	.	11%	-1%	0%
CC(C)(C)c1ccc(C(=O)NCc2nnc(SCC(=O)NCc3ccco3)o2)cc1	3%	19µM*	.	8%	2%	7%
Cc1cc(C)nc(SCC(=O)N/N=C/c2ccc3c(c2)OCO3)n1	?	9.5µM*	.	?	28%	?
Cc1nc(NC(=O)c2ccccc2)sc1-c1csc(NCc2ccccc2)n1	-3%	?	1%	21µM*	2%	-4%
COc1ccc(OC)c(NC(=O)c2ccc(OCC(=O)N3CCOCC3)c(OC)c2)c1	-7%	0%	.	-13%	1%	1%
c1ccc2c(N3CCOCC3)nc(-c3ccncc3)nc2c1	-4%	1%	26%	6.5µM*	4%	-5%
O=C(N/N=C\c1ccc(CNS(=O)(=O)c2ccc(Cl)cc2)o1)C(=O)Nc1ccc(Oc2ccccc2)cc1	3%	3%	-21%[1.84 µM]	7%	1%	?
COc1cc(OC)cc(C(=O)Nc2nnc(NC(=S)Nc3ccccc3)s2)c1	-2%	-1%	12%	-9%	-2%	-5%
CC(C)(C)C(=O)Nc1nnc(SCC(=O)Nc2nccs2)s1	-2%	2%	.	7%	4%	12%
Cc1nn(C)c(C(=O)N/N=C/c2cccnc2)c1Br	-1%	-3%	.	26%	10%	3%
CCOC(=O)CN(C(=O)CSc1nnc2c(n1)[nH]c1ccccc12)c1ccccc1	-5%	1%	-31%	-20%	1%	1%
C=CCNC(=O)N[C@@H](CCSC)C(=O)OC	-3%	9%	-8%	0%	4%	0%
Fc1c(CSC(=S)N2CCOCC2)cccc1CSC(=S)N1CCOCC1	-2%	-3%	.	23µM*	-9%	-6%
O=C(NCCCn1cccn1)c1cc(COc2ccc(F)cc2Cl)on1	16%	17µM*	.	?	17%	-3%
O=C(NCCc1ccccc1)c1ccc2c(c1)OCCO2	0.016µM*	0.13µM*	.	?	0.0032µM*	?
Cc1ccc(S(=O)(=O)N2C/C=C\CN(S(=O)(=O)c3ccccc3Br)CC2)cc1	.	.	.	?	.	-4%
Cc1ccc(C(=O)CSc2nc(-c3ccccc3)cc(=O)[nH]2)cc1	4%	-17%	.	1%	-8%	0%
COc1ccc(O)c(/C=N/NC(=S)Nc2cccnc2)c1	12%	9.5µM*	-43%	?	-7%	18%
N#Cc1ccc(C(=O)NC2CCCCCCC2)cc1	1.8µM*	21µM*	.	?	1.4µM*	?
CCN1CCN(c2nc3ccccc3nc2C(C#N)C(=O)OCc2ccccc2)CC1 (stereo unspecified)	-1%	1%	.	18µM*	-3%	-1%
Cc1cc2c(cc1C)CSC(c1ccccc1OC(=O)C(C)(C)C)SC2	-2%	6%	-12%	7%	-4%	1%
Fc1ccc(NC(=S)Nc2nccs2)cc1	?	21µM*	?	?	3.5µM*	6%

Bioassay records (PubChem BioAssay)
